Records with an inconclusive call do not appear. Entries that show only a call come without a potency. Active and inactive are the calls of the source. Calls follow the shape of the dose curve; as a rule, active = well fitted cell-killing curve with a large enough effect; inconclusive = small, poorly fitted or top-dose-only effect, or effect the other way; inactive = no such curve, though single readings can be large or run the other way.
Potency is read from the fitted curve at half-maximal effect.

This test is described as follows: Quantitative High-Throughput drug screen in 47 multiple myeloma cell lines against the NCATS MIPE library collection: RPMI8226_ATCC cell viability assay (AID 1919871). Also: nearly all actives have a fitted effect of over 30% in size. As to conditions: RPMI8226 myeloma viability, CellTiter-Glo ATP luminescence, 48 h; series mostly up to 45.8 µM. The source says:
PI: Beverly A. Mock Ph.D.
Laboratory of Cancer Biology and Genetics,
Center for Cancer Research, National Cancer Institute,
National Institute of Health, Bethesda, Maryland
Drug resistance and disease progression are common in multiple myeloma (MM) patients, underscoring the need for new therapeutic combinations. […] We hypothesized that effective combinations would reduce MYC expression and enhance p16 activity. […] These preclinical data identify potentially useful drug combinations for evaluation in drug-resistant MM and reveal potential mechanisms of combined drug sensitivity.
Described herein is the primary MIPE qHTS used to cherrypick compounds. Validated compounds were then further tested for potential synergistic activiy.
[1] Peat TJ, Gaikwad SM, Dubois W, Gyabaah-Kessie N, Zhang S, Gorjifard S, Phyo Z, Andres M, Hughitt VK, Simpson RM, Miller MA, Girvin AT, Taylor A, Williams D, D'Antonio N, Zhang Y, Rajagopalan A, Flietner E, Wilson K, Zhang X, Shinn P, Klumpp-Thomas C, McKnight C, Itkin Z, Chen L, Kazandijian D, Zhang J, Michalowski AM, Simmons JK, Keats J, Thomas CJ, Mock BA. Drug combinations identified by high-throughput screening promote cell cycle transition and upregulate Smad pathways in myeloma. Cancer Lett. 2023 Aug 1;568:216284. doi: 10.1016/j.canlet.2023.216284. Epub 2023 Jun 24. PMID: 37356470; PMCID: PMC10408729.
SEQUENCE No. (e.g., 1, 2, 3, etc.); […] (e.g., Cells, Incubation, Reagent, etc.); VALUE and DESCRIPTION.
1; Cells; 5 uL; white, solid bottom 1536-well Greiner assay plate.
2; Compounds; 23 nL; Kalypsis pin tool (Wako USA) equipped with a 1536-well pin head to transfer to the assay plates.
3; Incubation; 48 hours; 37C incubation.
4; Reagent;5uL; CellTiter Glo (Promega).
5; Detector; 425V; Luminescence; Viewlux PerkinElmer.
NOTES (numbers refer to Sequence numbers above)
1. The cell-based screening methods employed in this study were like those previously published. Briefly, the corresponding myeloma cell lines were screened in 1,536-well plates with 500 cells, 5-uL per well for inhibition of cell viability (assessed by measuring ATP levels with CellTiterGlo).
2. NCATS MIPE 4.0 library of approved and investigational drugs were added using the Kalypsis pin tool. Wells treated with DMSO only for 100% viability and media only for 0% viability were used as controls.
3. The assay plates were covered and incubated for 48 hours in a 37C, 5% CO2 incubator with controlled humidity.
4. After 48 hours, CellTilter-GloTM luminescent substrate mix (Promega) reagent was added to the assay plate and plates we incubated for 5 min at room temperature.
5. Signal was measured as median relative luminescence units on a ViewLux (PerkinElmer) multiplate reader.
[1] Heske CM, Davis MI, Baumgart JT, Wilson K, Gormally MV, Chen L, Zhang X, Ceribelli M, Duveau DY, Guha R, Ferrer M, Arnaldez FI, Ji J, Tran HL, Zhang Y, Mendoza A, Helman LJ, Thomas CJ. Matrix Screen Identifies Synergistic Combination of PARP Inhibitors and Nicotinamide Phosphoribosyltransferase (NAMPT) Inhibitors in Ewing Sarcoma. Clin Cancer Res. 2017 Dec 1;23(23):7301-7311. doi: 10.1158/1078-0432.CCR-17-1121. Epub 2017 Sep 12. PMID: 28899971; PMCID: PMC6636827.
Background: ATP-based viability assays read luminescence as a measure of living cells.
For `COC[C@H]1OC(=O)c2coc3c2[C@@]1(C)C1=C(C3=O)C2CCC(=O)[C@@]2(C)C[C@H]1OC(C)=O` (stereo partly drawn), the Potency is 5.9 µM (active).

Consider `C[C@@H]1[C@@H](CC(C[C@H]2O[C@@H]3O[C@]4(C)CC[C@@H]5[C@H](C)CC[C@@H]([C@H]2C)[C@@]35OO4)C[S+](=O)([O-])c2ccc(COC(=O)N(C)C)cc2)O[C@@H]2O[C@]3(C)CC[C@H]4[C@H](C)CC[C@@H]1[C@@]24OO3` (stereo partly drawn), for which the Potency is 0.296 µM (active).

Consider `COC[C@@H](NC(C)=O)C(=O)NCc1ccccc1`, for which the Potency result is “inactive”.

For the compound `COc1ccc(C(=O)c2c(C)n(CCN3CCOCC3)c3ccccc23)cc1`, the Potency entry is “inactive”.

As to `CNC(=O)c1ccc(N2C(=S)N(c3ccc(C#N)c(C(F)(F)F)c3)C(=O)C23CCC3)cc1F`, the Potency result is “inactive”.

Consider `Cn1cc(C2=C(c3cn(C4CCN(Cc5ccccn5)CC4)c4ccccc34)C(=O)NC2=O)c2ccccc21`, for which the Potency result is “inactive”.

On to `COc1ccc(C(CN(C)C)C2(O)CCCCC2)cc1` (stereo not drawn), for which the Potency result was “inactive”.

Take `COC1(CS(=O)c2ccccc2)CCN(CCc2c[nH]c3ccc(F)cc23)CC1` (stereo not drawn): the Potency is 7.43 µM (active).

For the compound `COc1ccc2c(c1OC)CN1CCc3cc4c(cc3C1C2)OCO4` (stereo not drawn), the Potency result is “inactive”.

`CN(C)[C@@H]1C(=O)C(C(N)=O)=C(O)[C@@]2(O)C(=O)C3=C(O)c4c(O)cccc4[C@@](C)(O)[C@H]3C[C@@H]12`: the Potency is 5.9 µM (active).

For the compound `NCC1(CC(=O)O)CCCCC1`, the Potency result is “inactive”.

For the compound `Cc1cccc(C)c1NC(=O)CN1CCCC1=O`, the Potency result is “inactive”.

On to `CN(C)CCN(C)CCc1ccc(Cl)c(Cl)c1`, for which the Potency entry was “inactive”.

As for `Cc1cc(SCc2sc(-c3ccc(C(F)(F)F)c(F)c3)nc2C)ccc1OCC(=O)O`, the Potency is 18.7 µM (active).

As for `Fc1ccc(C(OCCN2CCN(CCCc3ccccc3)CC2)c2ccc(F)cc2)cc1`, the Potency is 18.7 µM (active).

For the compound `CNCC(O)c1ccc(O)cc1` (stereo not drawn), the Potency entry is “inactive”.

In the case of `CN(C)CCc1ccc(O)cc1`, the Potency result was “inactive”.

In the case of `CC(O)(CS(=O)(=O)c1ccc(F)cc1)C(=O)Nc1ccc(C#N)c(C(F)(F)F)c1` (stereo not drawn), the Potency result was “inactive”.

For the compound `O=C(O)C(=O)c1cn(Cc2ccccc2)c2ccc(-c3ccc(OC(F)(F)F)cc3)cc12`, the Potency entry was “inactive”.

Regarding `CC1=C2C[C@@H]3[C@@H](CC=C4C[C@@H](O)CC[C@@]43C)[C@@H]2CC[C@]12O[C@H]1C[C@H](C)CN[C@H]1[C@H]2C`, the Potency is 6.62 µM (active).

In the case of `C[C@@H]1[C@@H](C(=O)C[C@H]2O[C@@H]3O[C@]4(C)CC[C@@H]5[C@H](C)CC[C@@H]([C@H]2C)[C@@]35OO4)O[C@@H]2O[C@]3(C)CC[C@H]4[C@H](C)CC[C@@H]1[C@@]24OO3`, the Potency is 0.833 µM (active).

`CCCC(C)(COC(N)=O)COC(=O)NC(C)C` (stereo not drawn): the Potency entry is “inactive”.

With `CN1CCN(C(=O)O[C@H]2c3nccnc3C(=O)N2c2ccc(Cl)cn2)CC1`, the Potency entry is “inactive”.
